In ChEMBL document CHEMBL4513141, “CO-ADD screening of NIH (USA) - Clinical Collection” (2021):
Results with a measured potency or affinity are listed apart.

How the values were obtained:
Staphylococcus aureus = conditions: Concentration 20 uM; ASSAY_TEST Inhibition of Bacterial Growth; detection method Absorption (OD600); MEDIA CAMHB; plate type 384well; NBS; CORNING #3640; time 18 hr
Escherichia coli = conditions: Concentration 20 uM; ASSAY_TEST Inhibition of Bacterial Growth; detection method Absorption (OD600); MEDIA CAMHB; plate type 384well; NBS; CORNING #3640; time 18 hr

SMILES | Inhibition (Staphylococcus aureus) | Inhibition (Escherichia coli)
CCN(C(C)=O)c1cccc(-c2ccnc3c(C#N)cnn23)c1 [ZALEPLON] | 2.73% | 4.96%
Cl.FC(F)(F)c1cccc(N2CCNCC2)c1 [N- (3-TRIFLUOROMETHYLPHENYL)PIPERAZINE HYDROCHLORIDE (TFMPP)] | -3.1% | 6.36%
C[C@]12CCC(=O)C[C@@H]1CC[C@@H]1[C@@H]2CC[C@@]2(C)[C@H]1CC[C@]2(C)O [MESTANOLONE] | -23.2% | 5.51%
CNCCC(Oc1ccc(C(F)(F)F)cc1)c1ccccc1.Cl (stereo not given) [FLUOXETINE HYDROCHLORIDE] | 15.46% | 2.53%
Brc1c(NC2=NCCN2)ccc2nccnc12 [BRIMONIDINE] | 7.02% | -2.73%
CN(C)CCc1c[nH]c2ccc(Cn3cncn3)cc12.O=C(O)c1ccccc1 [RIZATRIPTAN BENZOATE] | 12.43% | -5.47%
CN1[C@@H]2CC[C@H]1C[C@@H](OC(=O)c1c[nH]c3ccccc13)C2.Cl | 18.1% | -3.68%
O=C(O)C(Cl)Cl [DICHLOROACETIC ACID] | 11.87% | 3.62%
CC(O)(CS(=O)(=O)c1ccc(F)cc1)C(=O)Nc1ccc(C#N)c(C(F)(F)F)c1 (stereo not given) [BICALUTAMIDE] | -1.51% | 6.59%
COC(=O)N1CCN(C(=O)Cc2ccc(Cl)c(Cl)c2)C(CN2CCCC2)C1.O=C(O)/C=C/C(=O)O (stereo not given) | 12.27% | 2.23%
